Experimental findings from PubChem BioAssay are described below.

Unmarked numbers belong to inactive results. How the calls were made is not given here.

The assay in a line: P. aeruginosa biofilm formation inhibitors, primary screen, strain PAO1, LB-PBS medium, absorbance 600 nm (AID 1176). Further: test concentration not given here. The conditions noted are these: P. aeruginosa PAO1 growth/biofilm, A600, 12 h; higher = more signal.
Take `Cc1ccc(S[C@]2(C(=O)NC(C)C)CC(=O)N(C(C)C)[C@@H]2c2ccc(CO)cc2I)cc1`: the z-score is 0.444. For `C=C(/C(=C/C[C@@H](OC(C)=O)c1ccc(CO)o1)c1cc(C(=O)OC)ccc1OC)C(C)C`, the z-score is 0.731. On to `COc1ccc(CCNC(=O)[C@@]2(Cc3ccccc3I)c3ccccc3C(=O)N(Cc3ccccc3Cl)[C@H]2c2ccc(CO)cc2)cc1`, for which the z-score is 0.751. As for `COCCCNC(=O)[C@@]1(Sc2ccc(C)cc2)CC(=O)N(Cc2ccccc2Cl)[C@@H]1c1ccc(CO)cc1I`, the figure is 0.242. Regarding `COc1cc(C(O)C2C=CC3C(=O)N(Cc4ccccc4)C(=O)C3N2n2cnnc2)cc(OC)c1OC` (stereo not given), the z-score was 1.6. With `[N-]=[N+]=Nc1ccccc1C[C@]1(C(=O)NCc2ccccc2)COC(c2ccc(OCCCO)cc2)=N1`, the z-score was -0.0837. For the molecule `Cc1ccc(S[C@]2(C(=O)NCc3ccccc3)CC(=O)N(Cc3cc(C(F)(F)F)cc(C(F)(F)F)c3)[C@@H]2c2ccc(CO)cc2I)cc1`, the z-score was 0.0214. `COc1cc2c(cc1OC)CN(C(=O)[C@@H]1[C@H]3C(=O)O[C@H](c4ccccc4)[C@H](c4ccccc4)N3[C@H](c3ccc(O)cc3)[C@@]13C(=O)Nc1ccc(C#CCCO)cc13)CC2`: the z-score was 1.2. As to `Cc1ccccc1C(O)C1C=CC2C(=O)NC(=O)C2N1Nc1ccc(Cl)cc1Cl` (stereo not given), the z-score is 1.15.

On to `C=CCC(OC(C)=O)[C@@H]1[C@@H](N(Cc2ccc(-c3cccc(C(F)(F)F)c3)o2)C(=O)c2ccc(C)cc2)c2cc(OCCCO)ccc2N1C(=O)Cc1ccc(OC)cc1` (stereo not given in full), for which the z-score was -0.194.
